Screening data: PubChem BioAssay, National Center for Advancing Translational Sciences (NCATS)
PLK1 PBD inh: inhibitors of human PLK1 polo-box domain binding; Plk1 PBD binding of FITC phosphopeptide, fluorescence polarization; Potency, µM, for inactives: max response, negative = inhibition, hits mostly inhibitors; 360,000 tested, 2.8% active; note: potency is the fitted concentration of half-maximal effect; series mostly up to about 57 µM; % is set by controls: 0 for no effect and ±100 for the full control effect; nearly all actives have a fitted effect of over 65% in size
HP1b chromo inh: inhibitors of HP1-beta chromodomain binding to methylated histone tails; Potency, µM (titrated, usually from 114 µM), inactives show at the highest dose activity change, negative = inhibition, usual class: inhibitors; P83916; AlphaScreen HP1-beta / biotin-H3K9me3 peptide binding; AID 540317; 390,000 tested, 0.56% active; note: potency is the fitted concentration of half-maximal effect; nearly all actives have a fitted effect of over 70% in size
Target sequence (P83916 whole entry, looked up): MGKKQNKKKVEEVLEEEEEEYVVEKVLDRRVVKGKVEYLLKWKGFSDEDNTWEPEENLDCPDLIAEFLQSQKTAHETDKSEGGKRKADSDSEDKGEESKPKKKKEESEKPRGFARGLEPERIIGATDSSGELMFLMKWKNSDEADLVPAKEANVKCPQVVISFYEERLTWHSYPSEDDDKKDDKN
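HP1-beta protein (50 nM final) preincubated 30 min at room temperature with biotinylated H3(1-18)K9me3 peptide (50 nM) in PBS pH 7.4, 0.01% Tween-20, then compound added for 30 min. AlphaScreen streptavidin donor/nickel chelate acceptor beads (10 ug/mL final), 30 min dark, luminescence read.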
G9a inh: G9a (human) methyltransferase inhibition | Q96KQ7 | G9a H3K9 monomethylation, AlphaScreen, 2 h | Potency, µM (titrated, usually from 102 µM), for the others: top-dose activity, negative = inhibition, actives largely listed as inhibitors | 350,000 tested, 8.8% active | AID 504332; note: potency is the fitted concentration of half-maximal effect; % is set by controls: 0 for no effect and ±100 for the full control effect; nearly all actives have a fitted effect of over 75% in size
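Chemiluminescent proximity detection of H3K9 monomethylation, read after 10 min bead incubation in the dark. Reaction: 20 nM G9a, 500 nM biotin-H3K9 peptide, 20 uM SAM cofactor, 2 h, room temperature, following 15 min enzyme-compound preincubation.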
PI5P4Ka inh: inhibitors of human PI5P4K alpha; AID 652105; PI5P4Kalpha enzyme, ADP-Glo luminescence, 60 min; stronger effect = lower value; max response, %; 330,000 tested, 1.2% active; P48426; active = max response of -50% or lower; inconclusive = between -30% and -50%; inactive = -30% or higher; note: value at the top dose of about 77 µM; % is set by controls: 0 for no effect and ±100 for the full control effect
Target sequence (P48426 whole entry, looked up): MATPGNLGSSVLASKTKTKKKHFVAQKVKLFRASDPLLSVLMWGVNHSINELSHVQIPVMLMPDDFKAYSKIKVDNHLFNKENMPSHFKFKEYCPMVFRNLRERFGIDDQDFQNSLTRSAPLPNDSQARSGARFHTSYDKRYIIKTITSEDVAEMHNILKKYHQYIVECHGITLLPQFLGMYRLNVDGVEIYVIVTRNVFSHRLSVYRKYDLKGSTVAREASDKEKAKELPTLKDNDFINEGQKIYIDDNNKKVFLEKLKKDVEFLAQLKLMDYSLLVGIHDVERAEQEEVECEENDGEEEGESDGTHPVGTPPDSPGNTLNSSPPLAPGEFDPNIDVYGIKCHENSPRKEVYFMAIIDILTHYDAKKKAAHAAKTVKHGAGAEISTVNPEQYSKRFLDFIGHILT
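qHTS, 1536-well: enzyme/substrate mix, compound by pin tool, 5 microM ATP final; RT 60 min; ADP-Glo reagents 1 (45 min) then 2 (30 min); luminescence.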
BAZ2B inh: BAZ2B (human) inhibition | Q9UIF8 | AlphaScreen BAZ2B-H3K14Ac peptide displacement | Potency, µM (doses to about 114 µM), for inactives: at the top dose activity change, negative = inhibition, actives largely listed as inhibitors | 360,000 tested, 4.4% active; note: potency is the fitted concentration of half-maximal effect; % is set by controls: 0 for no effect and ±100 for the full control effect; nearly all actives have a fitted effect of over 60% in size
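BAZ2B (50 nM) with biotin-H3(5-23)K14Ac peptide (50 nM) in PBS pH 7.4, 0.01% Tween-20, preformed 30 min, then compound 30 min at room temperature; top concentration 110uM. AlphaScreen streptavidin donor/nickel chelate acceptor beads (10 ug/mL final), 20 min dark, signal read.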
JMJD2A Tudor inh: JMJD2A Tudor domain (human) inhibition; O75164; AID 504339; 390,000 tested, 4.4% active; AlphaScreen JMJD2A-Tudor / H3K4me3 peptide binding; Potency, µM (titrated, usually from 114 µM), for inactives: at the top dose activity change, negative = inhibition, actives largely listed as inhibitors; note: potency is the fitted concentration of half-maximal effect; % is set by controls: 0 for no effect and ±100 for the full control effect; nearly all actives have a fitted effect of over 50% in size
* hit, by the source's call; ? = inconclusive; . = not tested or not shown; ! = repeats disagree; [ ] = remark or other dose. Most compounds without a hit are left out; they make up all but 12% or so of the library. Unless noted, calls come from the whole dose curve; as a rule, active = well fitted curve in the direction sought with a large enough effect; inconclusive = small, poorly fitted or top-dose-only effect, or another doubt; inactive = no such curve, though single readings can be large; an effect the other way counts as inactive or inconclusive.

SMILES	PLK1 PBD inh	HP1b chromo inh	G9a inh	PI5P4Ka inh	BAZ2B inh	JMJD2A Tudor inh
COc1ccccc1-c1noc(-c2ccc(N3CCN(c4ccccc4)CC3)c([N+](=O)[O-])c2)n1	.	59%	-8%[59 µM]	.	-2%	0%
O=C(Nc1ccc(N2CCCC2)c(Cl)c1)c1ccccc1[N+](=O)[O-]	27µM*	-7%	?	-12	?	?
Cc1ccccc1N=C1NC(=O)/C(=C/c2cccn2C)S1	-9%	?	45µM*	?	?	40µM*
CC(C(=O)Nc1ccc(Br)cc1)N(C)CC(=O)NCc1ccco1 (centres undefined)	-2%	25%	8.9µM*	3	-5%	-7%
O=C(N/N=C/c1cc(Cl)cc([N+](=O)[O-])c1O)c1cccc(S(=O)(=O)N2CCOCC2)c1	-7%	-32%	50µM*	?	25µM*	40µM*
Cc1cccc(-n2c(O)c(C=Nc3cccc(O)c3)c3ccccc3c2=O)n1	15µM*	-19%	-6%	-20	-27%	-13%[11.4 µM]
Nc1nc(N2CCN(C(=O)c3ccco3)CC2)nc2ccccc12	-17%	53%	?	0	7%	3%[57.1 µM]
CCc1nn(CC(=O)NCC(C)c2ccccc2)c(=O)c2cc3c(OC)cccc3n12 (centres undefined)	.	14%	14%[59 µM]	.	-5%	2%
O=C1C(Nc2ccccc2)=C/C(=N/S(=O)(=O)c2cccs2)c2ccccc21	-24%	11µM*	8.9µM*	-4	2.8µM*	4µM*
c1ccc(-c2ccccc2OCCCN2CCCCC2)cc1	-4%	-20%	8.9µM*	-7	?	7.9µM*
Cc1cccc(Cl)c1OCCN1CCCC1	0%	-8%	40µM*	-8	?	4µM*
COc1cc(C(CCN2CCOCC2)c2c(OC)cc(OC)c3c(-c4ccccc4)cc(=O)oc23)cc(OC)c1OC (centres undefined)	3%	-20%	?	-6	.	79µM*
O=C1C2C3C=CC(C3)C2C(=O)N1c1ccc2ccccc2c1 (centres undefined)	-2%	26%	10%	1	-19%	-6%
CCCCNc1nc(C#N)nc(Nc2ccccc2)n1	.	.	.	.	.	-2%
Cc1cc(C)c(OCC(=O)N(Cc2ccco2)Cc2ccco2)c(C)c1	.	22%	-5%[59 µM]	.	-16%	-31%
O=C(CN1CCCN(S(=O)(=O)c2ccc(Br)cc2)CC1)Nc1cccc(C(F)(F)F)c1	.	42%	?	.	-16%	-13%
CC(=O)c1ccc(N2CCN(C(=O)C3CCN(S(=O)(=O)c4cccc5nonc45)CC3)CC2)cc1	.	15%	5%[59 µM]	.	-13%	-9%
COc1cc(/C=C2/C(=O)NN(c3ccc(Cl)c(Cl)c3)C2=O)cc([N+](=O)[O-])c1O	12µM*	?	18µM*	-88*	40µM*	16µM*
O=C(Nc1ccccc1)Nc1ccc(Cl)c(S(=O)(=O)N2CCOCC2)c1	-3%	42%	-6%	-1	-4%	-14%
COc1cc(/C=C2\SC(=N)N(c3ccc4c(c3)OCO4)C2=O)cc(OC)c1O	-8%	22%	?	-28	-9%	-14%
O=C(CNc1ccc2ccccc2c1)N/N=C/c1cc2ccccc2nc1Cl	-1%	-13%	10µM*	6	?	?
O=C(Nc1ccc(N2CCCCCC2)cc1)c1ccc[nH]1	-4%	?	-26%[2.33 µM]	6	45µM*	50µM*
Cc1cn(CCC(=O)Nc2ccc(N3CCOCC3)cc2)c2ccccc12	-15%	-10%	45µM*	4	?	?
CC(=O)Nc1n[nH]c(=S)s1	-14%	?	.	-86*	.	5µM*
CCc1c(C(=O)Nc2ccccc2)c(C)[nH]c(=S)c1C#N	21µM*	?	1.6µM*	.	-8%	7.1µM*
SMILES	PLK1 PBD inh	HP1b chromo inh	G9a inh	PI5P4Ka inh	BAZ2B inh	JMJD2A Tudor inh
CCOC(=O)c1[nH]c2c(c1Cc1ccccc1)C(=O)CC(c1ccc(Cl)cc1)C2 (centres undefined)	.	21%	-19%[59 µM]	.	-14%	-20%
COc1ccc(NC(=O)CS(=O)(=O)c2cccc(Cl)c2)cc1	21µM*	11%	5%	?	-16%	?
CSCCC(NS(=O)(=O)c1ccc(C)cc1)C(=O)NCC(C)(C)N1CCOCC1 (centres undefined)	-12%	26%	25%[12.7 µM]	7	-5%	-11%
O=[N+]([O-])c1ccc(S(=O)Cc2ccccc2)c([N+](=O)[O-])c1 (centres undefined)	0.75µM*	-14%	.	0	.	?
CC1CCN=C(N)S1 (centres undefined)	-12%	21%	3.2µM*	2	.	-18%
COc1ccc(-c2nc(CSCC(=O)N3CCC(C(N)=O)CC3)c(C)o2)cc1OC	-15%	34%	45µM*	-2	-8%	-17%
O=C(COC(=O)c1sc2ccccc2c1Cl)NC1CCCCC1	3%	23%	-13%[59 µM]	3	-2%	1%
COc1ccc(NC(=S)Nc2ccccc2)c(OC)c1	-15%	0%	16µM*	-2	-31%	-14%
NS(=O)(=O)c1ccc(NC(=S)NCc2ccccc2Cl)cc1	?	-3%	?	-2	-21%	-30%
COc1ccc(N2CCN(C(=O)C(OC(C)=O)c3ccccc3)CC2)cc1 (centres undefined)	-4%	17%	8.9µM*	-1	-7%	-3%[57.1 µM]
Cc1cccc(OCCCC(=O)Nc2ccc(S(=O)(=O)Nc3ncccn3)cc2)c1C	-6%	43%	.	-19	-11%	-7%
CCOc1ccc2nc(N3C(=O)C(O)=C(C(=O)c4ccco4)C3c3ccco3)sc2c1 (centres undefined)	?	-17%	?	?	50µM*	40µM*
COc1cc2nc(N(C)CCCNC(=O)C3CCCO3)nc(N)c2cc1OC (centres undefined)	.	.	11µM*!	.	-3%	.
CCNc1oc(-c2ccccc2F)nc1S(=O)(=O)c1ccccc1	-15%	16%	45µM*	-15	-21%	-9%
Cc1nnc(NC(=O)c2ccncc2)s1	-2%	19%	5%[59 µM]	-6	-1%	11%
COc1cc(OC)c(NC(=O)c2c(C)nn(-c3ccc(C)cc3)c2-n2cccc2)cc1Cl	.	-6%	-18%[59 µM]	.	-35%	-24%
COc1ccccc1Oc1ccc(NC(=O)c2ccc(Cl)cc2)cc1	30µM*	19%	-6%	-5	-17%	-27%
